Measurements reported in PubChem BioAssay AID623868 (Vanderbilt High Throughput Screening Facility, 2012).
The whole screen tested about 2,100 compounds, of which about 760 (36%) were called active.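 How the source made its calls: active means thallium-flux fluorescence traces judged by eye to show enhanced or reduced glutamate response, manual score 1 or -1, so both directions (some results past the limit were not filed as active); inactive means the rest, including fluorescent or raised-baseline compounds.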 These entries were drawn from the full list.

Assay: thallium influx changes without GIRK channels – cell-based, HEK-293 rmGlu8, no GIRK, thallium flux, counter-screen for GIRK activator project, confirmation (AID 623868);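 further: extra codes mark interference with 3 for fluorescent and 4 for baseline rise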
Details: thallium flux fluorescence, at 10 µM, actives lie on both sides, codes: 1 enhancer, -1 blocker, 0 none, thallium stimulus containing EC20 glutamate

Compound	manual score
CCN(CC)C(=O)CSc1nc2ccccc2c(=O)n1-c1ccccc1OC	-1 (active)
Oc1[nH]c2ccccc2c1N=Nc1nc2ccccc2s1	1 (active)
O=C(N/N=C/c1c(Cl)cccc1Cl)c1cccc(F)c1	0 (inactive)
CC(/C=N/n1c(-c2ccccc2)n[nH]c1=S)=C\c1ccco1	1 (active)
CCCCNC(=S)N=Nc1c(O)n(Cc2ccccc2)c2ccccc12	1 (active)
COc1ccc(-c2nnc(NC(=O)c3ccc(S(=O)(=O)N4CCc5ccccc5C4)cc3)o2)cc1	1 (active)
CC(C)c1ccc2occ(-c3nn[nH]n3)c(=O)c2c1	0 (inactive)
CC(=O)Nc1cccc2c1C(=O)N(c1cccc(C)c1)C2=O	0 (inactive)
Cc1ccc(N=Cc2cc3c(cc2O)OC(N)=C(C#N)C3c2ccccc2)cc1 (stereo not given)	-1 (active)
CNC(=S)SCCOc1ccc(C)cc1	3 (inactive)
CCOC(=O)C(CC)Sc1nnc(COc2ccc(C)cc2)n1-c1ccccc1 (stereo not given)	3 (inactive)
Cc1nc(SC2CCOC2=O)c2c(C)c(C)sc2n1 (stereo not given)	1 (active)
O=C(/C=C/c1ccccc1)c1cc(Br)ccc(=O)c1O	1 (active)
COc1ccccc1C(=O)N1c2ccccc2Sc2ccccc21	-1 (active)
O=C(NC(=S)Nc1ccc(N2CCOCC2)cc1)c1ccco1	1 (active)
C=COCCNC(=O)Nc1ccc(Cl)c(Cl)c1	0 (inactive)
CCOC(=O)CC1=C(C(=O)OCC)C(c2cccs2)C(C#N)=C(N)O1 (stereo not given)	-0.5 (inactive)
COc1ccc(-c2nnc(NC(=O)c3ccc(F)cc3)o2)cc1	1 (active)
COC(=O)c1ccc(NC(=S)NC(=O)c2cc(-c3ccccc3)nc3ccccc23)cc1	1 (active)
COC(=O)c1ccc(CSc2nnc(Nc3ccccc3OC)s2)o1	0 (inactive)
Cc1ccc2c(Cl)cc(Cl)c(OCC(=O)NCc3ccco3)c2n1	1 (active)
CCOC(=O)C1CCCN(C(=O)c2cc(-c3ccccc3)on2)C1 (stereo not given)	0 (inactive)

Compound	manual score
COC(=O)c1ccccc1NC(=S)NC(=O)c1ccc(C)cc1	1 (active)
CCOC(=O)c1c(C)[nH]c(C(=O)COC(=O)CNC(=O)c2ccc(Cl)cc2)c1C	0 (inactive)
COC(=O)c1cc(NC(=O)c2ccoc2C)cc(C(=O)OC)c1	0 (inactive)
CC(C)=CCC(C)(C)CNC(=O)NC1CCCCC1	0 (inactive)
COc1ccc(-c2nnc(NC(=O)c3ccc(S(=O)(=O)N4COCC4(C)C)cc3)o2)cc1	1 (active)
CCOc1ccccc1N1CCN(C(=S)NC(=O)C23CC4CC(CC(C4)C2)C3)CC1	0.5 (inactive)
CCc1c(C)nc(SCC(=O)N2CCc3ccccc32)[nH]c1=O	0 (inactive)
CCOC(=O)c1ccc(NC(=O)Nc2ccc(OC)c(OC)c2)cc1	0 (inactive)
Cc1noc(C)c1S(=O)(=O)N1CCC(Cc2ccccc2)CC1	0 (inactive)
Cc1ccc2cccc(NC(=S)NC(=O)c3ccnn3C)c2n1	0 (inactive)
CCc1ccc2c(c1)C1(NN=C(c3ccc(C)cc3)S1)C(=O)N2 (stereo not given)	0 (inactive)
CC1=NN(C(N)=S)C(=O)C1N=Nc1ccc(C)cc1C (stereo not given)	1 (active)
Cc1ccc(NC(=O)c2ccc(COc3ccc4c(c3)CCC4)cc2)c(C)c1	0 (inactive)
Cc1ccc(C2CC2C(=O)NNC(=S)Nc2cccc(Cl)c2)cc1 (stereo not given)	0 (inactive)
O=c1[nH]c(NCCO)nc2c1C1(CCCCC1)Cc1ccccc1-2	0 (inactive)
CCOC(=O)C1=C(C)OC(N)=C(C#N)C1c1cncc(-c2ccc(F)cc2)c1 (stereo not given)	0 (inactive)
CCOC(=O)C(C)Sc1nc2c(cnn2-c2ccc(C)cc2)c(=O)[nH]1 (stereo not given)	0 (inactive)
O=C1c2ccsc2SCCN1Cc1c(Cl)cccc1Cl	0 (inactive)
CCOC(=O)Cc1csc(NC(=O)Nc2ccccc2)n1	0 (inactive)
CCOC(=O)N1CCC(NC(=O)c2cnn3c2NC(c2ccco2)CC3C(F)(F)F)CC1 (stereo not given)	0 (inactive)
COCCNC(=O)CCCCCn1c(=S)[nH]c2ccccc2c1=O	0 (inactive)
CNC(=S)N/N=C(\C)c1ccc(Cl)s1	1 (active)

Compound	manual score
CN1CCN(S(=O)(=O)c2cccc(S(=O)(=O)c3cccc(S(=O)(=O)N4CCN(C)CC4)c3)c2)CC1	0 (inactive)
O=C(N/N=C/c1ccc2cccc(OCc3ccccc3)c2n1)c1ccc(Br)cc1	1 (active)
Cc1sc2ncnc(N(C)Cc3cccs3)c2c1C	-1 (active)
O=C(Cc1csc(Nc2nc(=S)[nH]c3ccccc23)n1)NCc1cccc(Cl)c1	1 (active)
CNC(=O)c1ccc2nc(NC(C)=O)sc2c1	0 (inactive)
CCN(CC)C(=S)NC(=O)c1ccc(Cl)cc1Cl	1 (active)
CC(C)CCNC(=O)C(C)N(C(=O)Cn1nnc(-c2ccc(F)cc2)n1)C1CCCC1 (stereo not given)	0 (inactive)
O=C(CSc1nnc2ccccn12)Nc1nsc(-c2ccccc2)n1	0 (inactive)
COc1cccc2[nH]c3c(N4CCCC(C)C4)ncnc3c12 (stereo not given)	0 (inactive)
Cc1cc(C)c(NC(=O)/C(=C/c2ccco2)c2ccccc2)c(C)c1	0 (inactive)
CN1CCN(CC(=O)N2c3ccccc3C(C)(c3ccccc3)CC2(C)C)CC1 (stereo not given)	0 (inactive)
CC(=C/c1ccccc1)/C=N/n1c(-c2ccco2)n[nH]c1=S	1 (active)
C=CCOn1c(=O)c(-c2cccs2)[n+]([O-])c2ccccc21	3 (inactive)
O=C(O)c1oc2ccccc2c1CSc1ccccn1	0 (inactive)
O=S(=O)(c1ccc(Cl)c(F)c1)N1CCC(c2nc(-c3ccncc3)no2)CC1	0 (inactive)
COC(=O)C(C)Sc1nc2c(c(=O)n(C)c(=O)n2C)n1Cc1cccc(C)c1 (stereo not given)	0 (inactive)
O=C(c1ccccc1CCc1ccccc1)N1CCN(c2ccccn2)CC1	0 (inactive)
O=S(=O)(c1ccc(-c2nnc(SCc3nnc(-c4ccccc4)o3)o2)cc1)N1CCCC1	0 (inactive)
CCOc1cc(N2CCOCC2)c(OCC)cc1NC(=O)COC(=O)CCc1c[nH]c2ccccc12	0 (inactive)
O=C(NC(=S)Nc1ccccc1N1CCOCC1)c1cccs1	1 (active)
CN(c1ccc(OCC(=O)OCC(=O)Nc2ccccc2F)cc1)S(=O)(=O)c1cccs1	0 (inactive)
